Screening data deposited in PubChem by National Center for Advancing Translational Sciences (NCATS).
This is a sample that favours compounds with a hit; in the whole collection about 2.4% have one here.
D2 PAM-1: Beta-Arrestin HTS for Positive Allosteric Modulators of the Human D2 Dopamine Receptor: Potentiators. 360,000 tested, 0.23% active. AID 624464, 2012. DiscoveRx D2 beta-arrestin cells, luminescence, 90 min; 100% = 57 uM dopamine signal. D(2) dopamine receptor (Homo sapiens), P14416. potentiation, % (test concentration not listed); in the data active = potentiation above about 50%; inconclusive = mostly about 30% to 49%
Target sequence (P14416 whole entry, looked up): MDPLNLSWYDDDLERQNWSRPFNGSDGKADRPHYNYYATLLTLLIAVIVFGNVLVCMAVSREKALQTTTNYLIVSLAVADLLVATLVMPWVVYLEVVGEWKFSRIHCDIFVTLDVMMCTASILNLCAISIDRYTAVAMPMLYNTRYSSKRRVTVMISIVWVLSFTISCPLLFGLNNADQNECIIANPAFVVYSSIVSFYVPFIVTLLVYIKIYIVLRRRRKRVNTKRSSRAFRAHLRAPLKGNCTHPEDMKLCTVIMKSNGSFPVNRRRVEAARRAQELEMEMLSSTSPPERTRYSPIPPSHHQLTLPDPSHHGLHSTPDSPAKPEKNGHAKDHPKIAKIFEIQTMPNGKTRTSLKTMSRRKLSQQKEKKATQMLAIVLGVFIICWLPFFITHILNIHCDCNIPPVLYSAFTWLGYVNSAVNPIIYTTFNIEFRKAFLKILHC
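PathHunter beta-arrestin assay in DiscoveRx D2 cells. Compounds were added with an EC20 of dopamine (50 nM final) for 90 min at 37 deg C. Luminescence was read 1 h after detection reagent, with 57 uM dopamine as the EC100 control.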
D2 PAM-2: HTS Assay for Positive Allosteric Modulators of the Human D2 Dopamine Receptor: Primary Screen for Potentiators. 340,000 tested, 0.34% active. potentiation, % at 10 µM. D(2) dopamine receptor (Homo sapiens), P14416. HEK293 T-REx D2, calcium flux, EC20 dopamine potentiation;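 active = potentiation over 3 SD above the plate norm, cut at about 30% in these data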; note: 0% is about no effect
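Potentiation of an EC20 dopamine calcium response measured kinetically over 180 s, after a preceding 180 s compound-only read flagging agonists. Cells: inducible Hek293 Trex D2 line, 4000/well, cultured overnight at 30 C before dye loading.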
D2 ag-1: HTS Assay for Allosteric Agonists of the Human D2 Dopamine Receptor: Primary Screen for Agonists; D(2) dopamine receptor (Homo sapiens), P14416; HEK293 T-REx D2 cells, calcium flux agonist mode; activation, % at 2 µM; 340,000 tested, 0.53% active; AID 485358, 2010;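 active = activation over 3 SD above normal in the single-dose calcium agonist read, cut at about 30% in these data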; note: 0% is about no effect
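HEK293 Trex D2 cells, tetracycline-induced, o/n 30 C 5% CO2; no-wash Ca dye, RT 30–90 min; 10-cycle baseline, 23 nl cpd added, kinetic Ca read 180 s; agonist hits = positive Ca response.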
D2 antagonist: HTS Assay for Allosteric Antagonists of the Human D2 Dopamine Receptor: Primary Screen for Antagonists; D(2) dopamine receptor (Homo sapiens), P14416; inhibition, % at 10 µM; 340,000 tested, 2% active; HEK293 TREx D2 cells, calcium flux, dopamine EC80; in the data active = inhibition above about 30%; inactive = below that, where a call was filed; note: 0% is about no effect
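Overnight-induced (tetracycline, 30 C) HEK293 T-REx cells carrying force-coupled D2 receive a no-wash calcium dye, then compound, then EC80 dopamine at 180 s; signals are read kinetically throughout.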
D2 ag-2: Beta-Arrestin HTS for Positive Allosteric Modulators of the Human D2 Dopamine Receptor: Agonists | D(2) dopamine receptor (Homo sapiens), P14416 | DiscoveRx PathHunter D2 beta-arrestin, luminescence, 90 min; 100% = 57 uM dopamine signal | activation, % (concentration not given with the values) | 360,000 tested, 0.084% active | AID 624465, 2012; in the data active = activation above about 40%; inconclusive = between about 15% and that limit
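Agonist mode: compounds alone added to overnight-plated D2 PathHunter cells for 90 min at 37 C, with 57 uM final dopamine (EC100) defining full response. Beta-arrestin recruitment detected by chemiluminescent reagent, read after 1 h at ambient temperature.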
An asterisk follows results filed as active; ? = inconclusive; . = no result shown.

SMILES | D2 PAM-1 | D2 PAM-2 | D2 ag-1 | D2 antagonist | D2 ag-2
Cc1ccsc1C(=O)C1CCCN(Cc2cnc(N3CCCC3)s2)C1 (configuration not stated) | -5 | -8 | 1 | 39* | -1
COC(=O)C1=C(c2ccc(OCc3ccccc3)cc2)C[C@@H]2CC[C@H]1N2C(=O)NC1CCN(Cc2ccccc2)CC1 | -103 | -11 | -1 | 70* | 2
OC1(c2ccc(F)cc2)CCNC1 (configuration not stated) | -8 | -7 | 0 | 86* | -4
CCN1CCN(c2ccc(N)c(C)c2)CC1 | -12 | -9 | 0 | 49* | -2
Cc1cc2c(C(F)(F)F)cc(=O)oc2c2c1NCCC2 | 3 | 5 | 20 | -18 | 1
Cc1ccc(Cn2cccc(C(=O)Nc3nnc(C)s3)c2=O)cc1 | . | 9 | 20 | . | .
COc1ccccc1OCC#CCN1CCCC(C)C1 (configuration not stated) | 4 | -38 | 0 | 57* | -5
O=c1cccc2n1CC1CC2CN(C(c2ccccc2)c2sc3ncnn3c2O)C1 (configuration not stated) | -1 | 4 | 1 | 32* | -2
CCC1C2Cn3c(nc4ccccc43)C1N(C)O2 (configuration not stated) | 1 | 34* | 0 | 10 | -2
CCC(c1nnnn1C1CCCCC1)N1CCC2(CC1)C(=O)NCN2c1ccccc1 (configuration not stated) | -10 | . | . | . | -4
CN1CCN(c2ccc([N+](=O)[O-])cc2Cl)CC1 | -16 | -7 | 1 | 10 | -3
COc1ccc(C)cc1NC(=O)c1cccn(Cc2cccc([N+](=O)[O-])c2)c1=O | . | -10 | . | . | .
COc1ccc(OCC(=O)N2CCN(Cc3cccc(OC)c3OC)CC2)cc1 | . | -3 | . | . | .
COc1ccc(C2CN(C)CC2C(=O)c2ccc(F)cc2)cc1Cl (configuration not stated) | -13 | -35 | 0 | 69* | 0
O=c1[nH]c2ccccc2n1C1CCN(CCCC(c2ccc(F)cc2)c2ccc(F)cc2)CC1 | -29 | -29 | 2 | 87* | 1
COc1ccc2c(CN3CC=C(c4ccccc4)CC3)cc(=O)oc2c1 | -21 | -5 | 0 | 2 | -2
O=C(CCCN1CCC2(CC1)C(=O)NCN2c1ccccc1)c1ccc(F)cc1 | . | . | 76* | 71* | .
COc1ccccc1OCC#CCN1CCCCCC1 | -10 | . | . | . | 0
CC/C(=N\Nc1cccc2ccccc12)c1c(O)[nH]c(=O)[nH]c1=O | 55* | 8 | 1 | -6 | ?
c1ccc2c(c1)[IH]c1ccccc1-2 | 10 | . | . | . | 4
Cc1ccc(C)c(-n2c(C)nc3ccccc3c2=O)c1 | -15 | -19 | 0 | 0 | -3
Cc1ccc(-n2nc(C)c3c2NC(=O)CSC3c2ccc(O)cc2)cc1Cl (configuration not stated) | . | 8 | -2 | . | .
COc1ccc2c(c1OC)CN1CCc3cc4c(cc3C1C2)OCO4 (configuration not stated) | -23 | -22 | 0 | 86* | 0
O=[N+]([O-])c1ccc(NCc2ccc(Cl)cc2)c2ccncc12 | -1 | -3 | 0 | 12 | 5
CN1CCN(c2ccc([N+](=O)[O-])c(N)c2)CC1 | -19 | -10 | 0 | -1 | -5
Nc1ccccc1Cl | -5 | -1 | 0 | 7 | 1
CC1=CC(=C2C(=O)NC(=S)NC2=O)C=C(C(F)(F)F)N1CCc1ccccc1 | . | 1 | 2 | -3 | .
Cc1cccc(C)c1NC1=NCCCS1 | 4 | -17 | 1 | -9 | -7
C[C@H]1OC[C@@H](C[N+](C)(C)C)O1 | 1 | -6 | 40* | 13 | -6
CCN(CC)c1ccc(/C=C/[N+](=O)[O-])cc1 | 4 | -7 | 57* | 1 | -4
